# Values joined by “and” are separate entries in the source; they are usually repeats but may differ in a detail not shown here. Equal values may be shown once. Out of some 70,000 compounds screened, about 470 (0.67%) were called active. About 18% were inconclusive and are not listed. The list comes from a sample in which actives are over-represented; it also holds similar structures and randomly drawn compounds. A number with no mark means an inactive call. The call rests on the fitted dose curve.
# Test: qHTS Assay for Anthrax Lethal Toxin Internalization; further: nearly all actives have a fitted effect of over 50% in size
# Settings: Cells, FRET ratio (460/530); series mostly up to 40 µM; activity change, negative = inhibition: at the top concentration
# On the % scale 0 is the no-effect control and ±100 the full control effect; potency means the concentration at half of the fitted maximal effect.
Compound,"activity change, negative = inhibition",Potency
COc1ccc(NC(=O)C2CCCN(S(=O)(=O)c3cccc4cccnc34)C2)cc1OC (stereo not drawn),-8.54%,–
C#CCC(C(=O)OC)(C(=O)OC)C(C[N+](=O)[O-])c1ccccc1 (stereo not drawn),2.17% [at 8 µM],–
O=C(NCCc1ccc(Cl)cc1)C1CC(=O)N(C2CCCCC2)C1 (stereo not drawn),0.384%,–
Cc1cccc(Br)c1,-11.9%,–
CCOc1ccc(/C(O)=C2/C(=O)C(=O)N(Cc3cccnc3)C2c2ccc(N(C)C)cc2)c(C)c1 (stereo not drawn),2.08%,–
Oc1ccc(O)c2c(O)cccc12,-2.4%,–
N#Cc1cccc(-c2nc3cnc(N4CCNCC4)nc3n(C3CC3)c2=O)c1,-3.15%,–
CCNCCCNCCCNCCCNCC,-12.1%,–
CC(C)CSC[C@@H]1O[C@H](n2cnc3c(N)nccc32)[C@H](O)[C@@H]1O,-14.1% [at 8 µM],–
CN(C)CCSS(=O)(=O)O,-2.2% [at 8 µM],–
CCCn1c(-c2ccc(F)cc2)nc2c(NCC3CCCN3CC)nc(C)nc21 (stereo not drawn),-14.1%,–
COc1ccc(/C=C/NC(=O)Cc2ccc(OC)c(OC)c2)cc1,-11.3% [at 8 µM],–
COC(=O)C1(C)C=CC2(CCCCC2)N1C(C)=O (stereo not drawn),5.36%,–
CCCCC[C@H](O)CCCC(=O)O,6.3%,–
CO[C@H]1COC(=O)C/C=C\[C@H](C)COC(=O)[C@@H](OCc2ccccc2)/C=C\[C@@H]1C,-13% [at 1.6 µM],–
O=C(O)CS(=O)c1ccc2c3c(cccc13)C(=O)c1ccccc1-2 (stereo not drawn),1.15% [at 8 µM],–
COc1cccc(-c2cc(NCCc3c[nH]c4ccc(OC)cc34)ncn2)c1,–,10 µM (active)
CN=C1SC(C(=O)O)CC(=O)N1C (stereo not drawn),0.241%,–
c1ccc(CN2CC[C@@]3(CCCNC3)C2)cc1,–,10 µM (active)
CCOC(=O)c1nc(N)sc1C(=O)OCC,0.0428%,–
CC(C)=CCC/C(C)=C/CO/N=C1/C[C@@H](O)[C@@H](O)[C@@H]2[C@@H]3C(=O)N(C(C)(C)C)C(=O)[C@H]3CC[C@H]12,4.39% [at 1.6 µM],–
Cn1c(=O)n2n(c1=O)[C@H]1[C@H](O)[C@H]3O[C@H]3C(=O)[C@H]1CC2,12.4% [at 8 µM],–
Cc1c(NC(=O)Nc2ccccc2Cl)sc(=S)n1C,inactive,–
Cc1sc2c(c1C)c(=O)n(-c1ccccc1)c1nncn21,6.99%,–

Compound,"activity change, negative = inhibition",Potency
Cc1c(C)c2c(c(C)c1O)CC[C@@](C)(CN1CCN(c3cc(N4CCCC4)nc(N4CCCC4)n3)CC1)O2,-10.2%,–
COC(=O)C1(C)C=CCN1C(=O)c1ccccc1 (stereo not drawn),1.85%,–
CN1CCc2nc(-c3ccccc3)c(-c3ccccc3)cc2C1,-6.08% [at 8 µM],–
CO[C@@H]1COC(=O)[C@H](Cc2ccccc2)NC(=O)C/C=C\[C@@H](C)[C@H](OC)COC(=O)[C@@H](C)NC(=O)C/C=C\[C@H]1C,5.09% [at 1.6 µM] and -1.18% [at 8 µM],–
Cc1ccnc(N)c1,-11.7%,–
CCCC(Cl)CCCC(Cl)CCC(Cl)CCC(Cl)CCC(Cl)CCCC(Cl)CCC (stereo not drawn),-11.1%,–
O=C(O)C1CCCN(S(=O)(=O)c2cccc3cccnc23)C1 (stereo not drawn),0.387%,–
CCOC(=O)Cn1c(CN(Cc2ccccc2)Cc2ccccc2)nc2c1c(=O)[nH]c(=O)n2C,6.87%,–
Cc1nc2ccccc2c2oc(C(=O)NCCCN3CCC(C)CC3)cc12,–,5.01 µM (active)
Nc1ccccc1N,-3.5%,–
FC(F)(F)c1ccccc1-c1cc(NCc2ccccc2)ncn1,18.2%,–
O=C(c1ccncc1)N1CCC2(CCN(Cc3cc(C(F)(F)F)cc(C(F)(F)F)c3)CC2)CC1,10.9%,–
Cc1cccc(C(=O)O)c1,4.72%,–
C[C@@H](N)[C@@H](C)Cc1ccccc1,-3.08% [at 8 µM],–
CO/N=C\[C@@H](C)[C@H](OCc1ccccc1)C(C)C,1.89% [at 1.6 µM],–
CCCC[C@@H]1C[C@H]1C(NC(=O)c1ccco1)c1ccc(C(=O)OC)cc1 (stereo partly drawn),-5.36%,–
O=C(NCCc1ccc2c(c1)OCCO2)c1cc2ccccc2o1,–,12.6 µM (active)
Cc1nn(Cc2ccc(Cl)c(Cl)c2)c(C)c1NC(=O)c1cc(C2CC2)on1,-30.6%,–
CCCC[C@H]1C(=O)N(c2ccccc2)N(c2ccc(O)cc2)C1=O,-4.13% [at 3.58 µM],–
COC(=O)c1ccc(C(NC(=O)OCc2ccccc2)/C(C)=C/[C@@H](C)C(=O)NCc2cc(C)on2)cc1 (stereo partly drawn),0.057%,–
CC(=O)c1c(O)c(C)c(O)c(Cc2c(O)c3c(c(C(=O)/C=C\c4ccccc4)c2O)OC(C)(C)C=C3)c1O,–,15.8 µM (active)
O=C(Nc1ccncc1)c1cc2ccccc2o1,-5.1%,–
CCOC(=O)C1Cn2c(nc3c(c2=O)C(C)(CC)Cc2ccccc2-3)S1 (stereo not drawn),–,6.31 µM (active)
CC(=O)Oc1ccc(C(=O)Nc2nccs2)cc1,0.315%,–

# Reference: PubChem BioAssay AID912 (National Center for Advancing Translational Sciences (NCATS), 2007)
